Laboratory results taken from PubChem BioAssay (NCATS).
Results filed as inconclusive are left out. Active and inactive are the calls of the source. Calls come from the whole dose curve; as a rule, active = well fitted inhibition curve with a large enough effect; inconclusive = small, poorly fitted or top-dose-only effect; inactive = flat fitted curve, though single readings scatter.

Key:
[1] = system: CRL-7250; assay: Cytotoxic Profiling of Annotated Libraries Using Quantitative High-Throughput Screening (AID 1296008); conditions: Five cell lines viability, CellTiter-Glo ATP luminescence, 48-72 h; max response: active compounds read low; for max response: % is set by controls: 0 for no effect and ±100 for the full control effect
How it was run: (§1)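 Cytotoxicity was measured as CellTiter-Glo ATP luminescence, read after 10 min at room temperature. Compound treatment of the cells lasted 48 or 72 hr at 37 degrees Celsius in a qHTS format.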

[2] = system: HEK293; assay: as above; conditions: Five cell lines viability, CellTiter-Glo ATP luminescence, 48-72 h; max response: active compounds read low
How it was run: as §1

[3] = system: HaCat; assay: as above; conditions: Five cell lines viability, CellTiter-Glo ATP luminescence, 48-72 h; max response: active compounds read low
How it was run: as §1

[4] = system: KB-3-1; assay: as above; conditions: Five cell lines viability, CellTiter-Glo ATP luminescence, 48-72 h; max response: active compounds read low
How it was run: as §1

[5] = system: NIH3T3; assay: as above; conditions: Five cell lines viability, CellTiter-Glo ATP luminescence, 48-72 h; max response: active compounds read low
How it was run: as §1

[6] = system: HACAT; assay: qHTS assay to identify novel small-molecules to repurpose for Merkel cell carcinoma treatment (AID 1296009); conditions: MCC and control cell lines, CellTiter-Glo viability, 72 h; at 44.8 µM (top of the series) unless noted
How it was run: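 After compound transfer in DMSO, plates were kept 72 hr at 37 degree celsius. Luminescent ATP signal from CellTiter-Glo served as viability measure, normalized against DMSO and no-cell controls.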

Measured: max response
Note: nearly all actives have a fitted effect of over 60% in size.

O=C(Cn1c2ccccc2c2nc3n(c(=O)c21)CCS3)N1CCCC1
inactive: [1] | [2] -15.3% | [3] | [4] | [5] 1.74% | [6]

O=C(OCC(O)CO[C@@H]1O[C@H](C(=O)O)[C@@H](O)[C@H](O)[C@H]1O)c1ccccc1 (stereo partly drawn)
inactive: [1] 4.18% | [2] -2.05% | [3] | [4] 0.261% | [5] 0.296% | [6]

O=C(OCC1OC(Oc2ccc(O)cc2COC(=O)C2(O)C(O)CCC(=O)C2OC(=O)C2C=CCC2)C(OC(=O)C2C=CCC2)C(O)C1O)C1C=CCC1 (stereo not drawn)
inactive: [1] -0.0328% | [2] -10.5% | [3] | [4] 6.15% | [5] 3.99% | [6] inactive [at 17.4 µM]

CC[C@@H](C)[C@H](N)C(=O)N1Cc2ccccc2C1
inactive: [1] -11.3% | [2] -17.7% | [3] | [4] -3.64% | [5] 0.412% | [6]

C=CC1(C)CC=C2C(CCC3C(C)(C(=O)O)CCCC23C)C1 (stereo not drawn)
inactive: [1] 4.68% | [2] -4.6% | [3] | [4] 7.47% | [5] -6.29% | [6]

CC(C)c1c(NC(=O)Nc2ccc(Cl)cc2)c(=O)n(-c2ccccc2)n1C
inactive: [1] -6% | [2] -5.54% | [3] | [4] -6.5% | [5] -1.6% | [6]

C=C1CC23CC1CCC2C12OC(=O)C(C)(C(O)CC1O)C2C3C(=O)O (stereo not drawn)
inactive: [1] -0.83% | [2] -15.6% | [3] | [4] 1.34% | [5] -6.25% | [6]

O=C(/C=C/c1ccc(O)c(O)c1)O[C@H]1[C@@H]2C=CO[C@@H](O[C@@H]3O[C@H](CO)[C@@H](O)[C@H](O)[C@H]3O)[C@@H]2[C@@]2(CO)O[C@@H]12
inactive: [1] -3.33% | [2] -6.64% | [3] | [4] | [5] -4.11% | [6] inactive [at 17.4 µM]

Cc1c(-c2ccc3c(c2)OCO3)oc2ccc(C(O)C(C)O)cc12 (stereo not drawn)
inactive: [1] -2.17% | [2] -10.1% | [3] | [4] | [5] | [6]

CC(C)=CCC/C(C)=C/CO[C@@H]1O[C@H](CO[C@@H]2OC[C@](O)(CO)[C@H]2O)[C@@H](O)[C@H](O)[C@H]1O
inactive: [1] 2.57% | [2] -12.6% | [3] | [4] | [5] | [6] inactive [at 17.4 µM]

CC1(O)CC(O)C2C(C(=O)O)=COC(OC3OC(CO)C(O)C(O)C3OC(=O)/C=C/c3ccc(O)cc3)C21 (stereo not drawn)
inactive: [1] 2.15% | [2] 1.1% | [3] | [4] 6.91% | [5] | [6] inactive [at 17.4 µM]

C=C(C)[C@@H]1CC[C@]2(C)CC[C@]3(C)C(CCC4[C@@]5(C)CC[C@H](O)C(C)(C)C5CC[C@]43C)C12 (stereo partly drawn)
inactive: [1] | [2] 1.06% | [3] | [4] | [5] 2.33% | [6] inactive [at 17.4 µM]

CC(=O)O[C@H]1[C@H](OC(=O)C(C)C)[C@]2(C)OC3(CC[C@]2(C)[C@H]2CCC[C@]4(CO4)[C@]12C)COC(=O)C3 (stereo partly drawn)
inactive: [1] -5.19% | [2] -0.769% | [3] | [4] 4.61% | [5] -0.316% | [6] inactive [at 17.4 µM]

OC[C@@]1(O)CO[C@H](OC[C@H]2O[C@@H](OC(CCCCc3ccc(O)cc3)CCc3ccc(O)cc3)[C@H](O)[C@@H](O)[C@@H]2O)[C@@H]1O (stereo partly drawn)
inactive: [1] -9.7% | [2] -4.6% | [3] | [4] 9.32% | [5] | [6] inactive [at 17.4 µM]

Cc1ccc(C)c(S(=O)(=O)n2cnc3ccccc32)c1
inactive: [1] -12.1% | [2] -10.9% | [3] | [4] | [5] | [6]

Cc1ccc([C@@H]2CC=C(C(=O)O)[C@H](c3ccc(C(C)(C)C)cc3)N2S(=O)(=O)c2ccc(C)cc2)cc1
inactive: [1] | [2] -30.1% | [3] | [4] 3.45% | [5] | [6]

COc1cc(/C=C/CO[C@@H]2O[C@H](CO)[C@@H](O)[C@H](O)[C@H]2O)cc(OC)c1O[C@@H]1O[C@H](CO)[C@@H](O)[C@H](O)[C@H]1O
inactive: [1] -7.94% | [2] -7.31% | [3] | [4] | [5] | [6] inactive [at 17.4 µM]

CC(=O)OC(C)C(C)(O)C(=O)O[C@@H]1CC[C@]2(C)CC(=O)C(=C(C)C)C[C@H]2[C@]1(C)OC(C)=O (stereo partly drawn)
inactive: [1] -0.377% | [2] 0.4% | [3] | [4] 6.09% | [5] -1.04% | [6] inactive [at 17.4 µM]
